ST2 inh: inhibitors of human ST2 (IL1RL1) binding to IL-33, primary screen, biochemical, AlphaLISA | Interleukin-1 receptor-like 1 (Homo sapiens), Q01638 | AlphaLISA ST2-Fc/biotin-IL-33 interaction, 1 h | inhibition, % for hits at 17 µM | hit rate 2.3% among 78,000; in the data active = inhibition above about 30%
An asterisk follows results filed as active; i = inactive. Shown is part of a subset that was picked to be rich in hits.

SMILES	ST2 inh
COc1ccc(C(=O)NC(NCc2ccccc2)C(Cl)(Cl)Cl)cc1 (stereo not drawn)	i
O=[N+]([O-])c1ccc(C2SCCN2S(=O)(=O)c2ccc(I)cc2)cc1 (stereo not drawn)	i
COc1ccc(C2C(C(=O)Nc3ccc(C)cn3)=C(C)NC3=C2C(=O)CC(C)(C)C3)cc1 (stereo not drawn)	i
Clc1ccccc1/C=C/C=Nc1ccc(N2CCOCC2)cc1	38%*
O=c1[nH]c2ccc(N=Cc3cc(Br)cc(Br)c3O)cc2[nH]1	i
Cc1ccc(N2NC(=O)/C(=C/c3ccc(Cl)cc3)C2=O)cc1Cl	i
COc1ccc(CN[C@H]2C[C@H]3C(=O)NC[C@@H](CCC(=O)N4CCN(c5ccccc5)CC4)N3C2)cc1	57%*
COc1ccc(NC(=O)C(Cl)(Cl)Cl)c([N+](=O)[O-])c1	34%*
O=[N+]([O-])c1cccc(-n2nncc2-c2ccccc2)c1	i
CC(=O)c1cc(C#N)c(SCC(=O)NCc2ccccc2)nc1C	i
COc1ccc(S(=O)(=O)N2CCN(Cc3nc4cccnc4n3-c3cc(C)cc(C)c3)CC2)cc1OC	i
Cc1ccc(N2CC(NC(=O)c3ccc(S(=O)(=O)N4CCOCC4)cc3)CC2=O)cc1 (stereo not drawn)	i
O=C(Nc1ccc(F)cc1)N1C[C@@H]2C[C@H](C1)c1ccc(NS(=O)(=O)c3cccs3)c(=O)n1C2	i
O=C(Nc1nc2ccccc2s1)c1ccccc1F	i
CN1CC2(CCN(C(=O)c3cc4ccccc4s3)C2)OC1=O (stereo not drawn)	i
COc1ccc(C2CC(=O)C3=C(C2)Nc2ccccc2NC3c2ccccc2OC)cc1OC (stereo not drawn)	i
O=C(NCCN1CCCCCC1)C1CCCN(S(=O)(=O)c2cnc[nH]2)C1 (stereo not drawn)	i
COc1ccc(C(=O)Oc2ccccc2NC2=NS(=O)(=O)c3ccccc32)cc1OC	i
O=C(N[C@H]1C[C@H]2C(=O)NC[C@@H](CCC(=O)N3CCN(c4ccccn4)CC3)N2C1)C1CC1	i
Cc1ccc(NC(=O)COc2ccc(Cl)cc2Cl)cc1	i
CC(C)c1noc([C@@H]2C[C@@H](O)CN2Cc2cc3ccccc3o2)n1	38%*
Cc1cccc(Nc2nc(O)c(C3=c4cc(Br)ccc4=NC3=O)s2)c1C	42%*
Cc1cc(C)c([N+](=O)[O-])cc1-c1ccc(C=C2C(=O)NC(=O)NC2=O)o1	36%*
CCN(Cc1ccccc1)Cc1ccc(N(C)C)cc1	36%*
O=C(CCS(=O)(=O)c1cccc2nonc12)NCCc1ccccc1	i
SMILES	ST2 inh
O=C(NCCCN1CCCC1)c1ccc2c(Cl)c3c(nc2c1)CCCC3	i
CCn1c(C(=O)O)c(CC(=O)Nc2ccc3c(c2)OCO3)c2ccccc21	i
CC1=NN(c2ccc(Cl)c(C(=O)O)c2)C(=O)/C1=C\c1ccc(-c2cccc([N+](=O)[O-])c2)o1	i
COc1ccc(/C=C2/C=C(c3ccc(C)cc3)OC2=O)cc1OC	32%*
COc1cc(/C(C#N)=C/c2ccccc2F)c([N+](=O)[O-])cc1OC	i
CC(C)(C)c1ccc(OCC(O)CN2CCCC2)cc1 (stereo not drawn)	i
O=C(O)c1ccc(NC(=O)c2ccccc2Cl)cc1	i
COc1ccc(S(=O)(=O)N=C2C(C)=CC(=O)C=C2C)cc1	i
Cc1ccccc1-n1c(N)c(C#N)c2nc3ccccc3nc21	30%*
O=C1C(=C(c2ccccc2)c2ccccc2)C(=O)c2ccccc21	39%*
Nc1ccc(-c2ccc3ccccc3n2)cc1	i
COc1cc(-c2cc(=O)c3ccccc3o2)ccc1O	i
O=C(CN1C(=O)/C(=C/c2ccccc2F)Sc2ccccc21)NCCN1CCOCC1	i
Cc1ccc(S(=O)(=O)Nc2ccccn2)cc1C	i
Cc1nc2ccccc2c(C(=O)O)c1C(=O)O	i
O=S(=O)(Nc1cccnc1)c1ccc(Oc2ccccc2)cc1	i
CCCCNC(=O)Cn1cnc2c1c(=O)n(C)c(=O)n2C	i
CCc1cc2c(C)cc(=O)oc2cc1OCC(=O)c1ccc(C)cc1	i
CC(=O)c1c(C)oc2ccc(N(C(C)=O)S(=O)(=O)c3ccc(C)cc3)cc12	i
CCC(C)c1ccc(NC(=O)c2ccccc2[N+](=O)[O-])cc1 (stereo not drawn)	i
CC(C)(C)N1C(=O)c2ccc(S(=O)(=O)c3ccc4c(c3)C(=O)N(C(C)(C)C)C4=O)cc2C1=O	30%*
CC(C)Oc1cccc(C(=O)Nc2ccc(-c3nc4ncccc4o3)cc2)c1	32%*
COc1cc(NC2OC(=O)c3ccccc32)c(OC)cc1Cl (stereo not drawn)	i
COc1ccc(S(=O)(=O)Nc2ccc(NC(C)=O)cc2)cc1	i

High-throughput results (PubChem BioAssay)
